From ChEMBL document CHEMBL1157539, “Thousands of chemical starting points for antimalarial lead identification” (Nature, 2010)
Several values for one entry are separate records, joined by “and”; a condition that tells them apart may be missing. Identical values can stand only once.

Legend:
Type in all cases: functional
Plasmodium falciparum [1] = test: GSK_TCMDC: Inhibition of Plasmodium falciparum 3D7 in whole red blood cells, using parasite LDH activity as an index of growth. Test compounds present at 2uM
Plasmodium falciparum [2] = test: GSK_TCMDC: Inhibition of Plasmodium falciparum Dd2 in whole red blood cells, using parasite LDH activity as an index of growth. Test compounds present at 2uM
HepG2 = test: GSK_TCMDC: Percent inhibition of human HepG2 cell line. Test compounds present at 10uM.

Row | Structure (SMILES) | Inhibition (Plasmodium falciparum [1]) | Inhibition (Plasmodium falciparum [2]) | Inhibition (HepG2)
1 | COc1cc(C(=O)N2COCC(CCCN3CCC(N4CCCC4)CC3)(c3ccc(Cl)c(Cl)c3)C2)cc(OC)c1OC (stereo not drawn) | 95% | 70% | 5%
2 | CCCC(C)Nc1nc(C)cc(N[C@@H](CC(C)C)C(=O)NCCc2ccccc2)n1.O=C(O)C(F)(F)F (stereo partly drawn) | 96% | 51% | 9%
3 | COc1cccc(CNC(=O)c2cccc(-c3ccc(CN4CCC(N5CCCC5)CC4)cc3)n2)c1.O=C(O)C(F)(F)F | 100% | 76% | 16%
4 | CCO[C@H]1CN[C@H](C#Cc2cc3c(Nc4ccc(OCc5cccc(F)c5)c(Cl)c4)ncnc3s2)C1.O=C(O)C(F)(F)F | 100% | 37% | 8%
5 | Cc1ccccc1C1CCN(C2CCC(NC(=O)c3cncc(-c4ccccc4)c3)CC2)CC1 (stereo not drawn) | 100% | 92% | 27%
6 | CN(c1ccccc1C(=O)Nc1ccccc1Oc1ccccc1)S(=O)(=O)c1ccccc1 | 90% | 80% | 2%
7 | COc1ccc(-c2nc(NC(=O)COc3ccc(C(C)=O)cc3)sc2C)cc1 | 98% | 58% | 0%
8 | Cc1nnsc1C(=O)Nc1cccc(-c2cccc(-c3nc4cc(F)ccc4[nH]3)c2)c1 | 100% | 45% | 35%
9 | CCCCCCC(C)c1cc(O)c2c(c1)OC(=O)CC2(CC)c1ccccn1.Cl (stereo not drawn) | 100% | 0% | 15%
10 | O=C(NC1CC1)c1ccc(Nc2nccc(-c3c(-c4cccc(NC(=O)c5c(F)cccc5F)c4)nn4ccccc34)n2)cc1 | 94% | 96% | 84%
11 | CC(C)[C@@H](NC(=O)NC1CCC(CCN2C3CCC2CC(OC(=O)C(CO)c2ccccc2)C3)CC1)C(O)(c1ccccc1)c1ccccc1 (stereo partly drawn) | 96% | 56% | 19%
12 | COc1ccc(C(=O)Nc2cc(Br)c3c(c2)CNCC3)cc1Br.Cl | 97% | 8% | 25%
13 | CN1CCN(CCCN(Cc2cccc(-c3ccc(CNCc4ccc5c(c4)OCO5)cc3)c2)C(=O)CCC2CCCC2)CC1.O=C(O)C(F)(F)F | 98% | 84% | 91%
14 | CC(C)CNCc1ccc(-c2cccc(CN(CCCN3CCN(C)CC3)C(=O)/C=C/c3ccccc3)c2)cc1.O=C(O)C(F)(F)F | 95% | 93% | 43%
15 | COc1ccc(OCC(=O)Nc2nc(-c3ccc(OC)cc3)c(C)s2)cc1 | 100% | 87% | 0%
16 | COc1ccc2ncc(F)c(CCN3CC(O)C(CNCc4nc5c(cc4Cl)OCC(=O)N5)C3)c2n1.Cl (stereo not drawn) | 93% and 90% | 23% and 15% and 30% | 12% and 13% and 5%
17 | CCS[C@@H]1O[C@H](COC(=O)c2ccccc2)[C@H](OC(=O)c2ccccc2)[C@H](OC(=O)c2ccccc2)[C@H]1OC(=O)c1ccccc1 | 98% | 52% | 4%
18 | Cc1nc(N)nc(N)c1-c1cccc(Cl)c1 | 88% | 0% | 60%
19 | CC(C)C(=O)NC(c1ccc(N(C)C)cc1)c1cc(Cl)c2cccnc2c1O (stereo not drawn) | 87% | 64% | 61%
20 | CNCCNCc1cccc(-c2ccc(-c3nc4ccccc4[nH]3)s2)c1.O=C(O)C(F)(F)F | 99% | 9% | 8%
21 | CCCc1ccc(NC(=O)c2ccc(CN3CCCN(Cc4ccc(OC)cc4)CC3)cc2)cc1.O=C(O)C(F)(F)F | 81% | 0% | 47%
22 | O=C(Nc1cccc(F)c1)c1ccc(C(=O)NC2CCN(CC3CCCCC3)CC2)cc1.O=C(O)C(F)(F)F | 96% | 16% | 22%
23 | CC(=O)N(C)C1CCN(Cc2cccc(-c3ccc(-c4nc5cc(F)ccc5[nH]4)cc3)c2)C1.O=C(O)C(F)(F)F (stereo not drawn) | 92% | 19% | 24%
24 | Br.CCCC1N=C(N)N=C(N)N1c1cccc([N+](=O)[O-])c1 (stereo not drawn) | 96% | 1% | 0%
25 | Cl.c1ccc2c(NCCCCCCCCCNc3ccnc4ccccc34)ccnc2c1 | 100% | 100% | 57%
26 | Cc1ccc(CN2CCN(Cc3cccc(NC(=O)c4cccs4)c3)CC2)cc1C.O=C(O)C(F)(F)F | 96% | 68% | 41%
